Bioassay records: PubChem, Broad Institute
aSyn 5UTR act = Activators via SNCA 5'UTR binding, MLPCN. alpha-synuclein 5'UTR reporter, activators screen. 300,000 tested, 7.1% active. activity score, % (tested at 7.5 µM), hits read low; in the data active = activity score below about -60%
* marks the source's active call; other numbers are inactive results. Only a sample is shown.

SMILES	aSyn 5UTR act
NNC(=S)Nc1ccccc1Cl	-185*
Cc1ccccc1C(=O)N/N=C/c1ccc([N+](=O)[O-])s1	93
COC(=O)C[C@](O)(CCCC(C)(C)O)C(=O)O[C@@H]1C(OC)=C[C@]23CCCN2CCc2cc4c(cc2[C@H]13)OCO4	127
CN(CC(=O)N1CCc2ccccc21)S(=O)(=O)c1cccs1	-130*
Cc1sc2nc3ccc(NCc4ccco4)nn3c(=O)c2c1C	-119*
O=[N+]([O-])C(/C=C(\Cl)[N+](=O)[O-])=C(N1CCCCC1)N1CCCCC1	-69*
CC(=O)c1ccc(NC(=O)COC(=O)c2ccccc2N=Nc2ccc(N(C)C)cc2)cc1	-101*
Cc1cc(N2CCCCC2)n2ncc(-c3ccc(Cl)cc3)c2n1	-181*
N/C(=N\OC(=O)c1ccccc1Cl)c1cccc([N+](=O)[O-])c1	-67*
COc1ccc(N=Nc2c(N)n[nH]c2N)cc1	-85*
Fc1ccc(COc2cccc3cccnc23)cc1	-141*
Cc1ccc(NC(=O)c2ccc3ccccc3n2)cc1S(=O)(=O)N(C)C	-121*
Cc1ccc(N/C=C(/C#N)c2ccsc2)cc1C	-172*
O=C(OCCc1ccccc1)c1cc(O)c(O)c(O)c1	-105*
O=C(/C=C/c1ccco1)NC(=S)Nc1ccccc1	-104*
O=C(c1cc(-c2ccccc2O)on1)N1CCCCCC1	-140*
[O-][n+]1onc2c3cc(-c4ccccc4)nnc3ccc21	-100*
COc1ccc(C(=O)NCCn2ccc3ccccc32)cc1	-131*
CC(=O)N1CCC(=NNc2nc3ccccc3s2)CC1	-215*
CSc1ccc(-c2sc(Nc3ccccc3)n[n+]2-c2ccc(F)cc2)cc1	-143*
CCC(C)/C(C)=N/NC(=O)c1ccc(CSc2nc3ccccc3s2)cc1 (configuration not stated)	-156*
CC(=O)C1=C(C)NC(SCC(=O)c2ccccc2)=C(C#N)C1c1ccco1 (configuration not stated)	-162*
Fc1cccc(/C=N/Nc2ccccn2)c1	-277*
N/C(=N\OC(=O)C1CCCCC1)c1ccccn1	-119*
Oc1ccccc1/C=N/NC1=NCCCCC1	-161*
SMILES	aSyn 5UTR act
Cc1ccc(C)c(NC(=O)CSc2nccn2Cc2ccco2)c1	-78*
COc1ccc(-c2csc(NC(=O)CSc3n[nH]c(N)n3)n2)cc1	-123*
COc1ccccc1-c1nnc(SCc2nc3ccccc3s2)n1C	-109*
COC(=O)Cn1c(SCc2ccccc2)nc2ccccc21	-166*
COc1ccc([C@@H]2[C@@H]3C(=O)N(C(C)(C)C)C(=O)[C@@H]3[C@]3(Cc4ccccc4)C(=O)N(c4cccc(C)c4)C(=O)N23)cc1	-63*
CC(=O)c1sc(NC(=O)c2ccccc2F)nc1-c1ccccc1	-124*
COc1ccc(/C=C2\CCc3ccccc3C2=O)cc1CN1CCOCC1	62
COc1ccc(NC(=O)Nc2ccc(F)cc2F)cc1	-139*
O=C(NC(=S)Nc1ccccn1)c1cccc([N+](=O)[O-])c1	-89*
CCOC(=O)c1cccnc1SCC(=O)Nc1ccc(C)cc1	-64*
C=C(C)C1CC=C(C)/C(=N/NC(=O)c2cccs2)C1 (configuration not stated)	-124*
C/C(=N\NC(=O)c1c([N+](=O)[O-])c(C)nn1C)c1ccc(NC(=O)C2CCCC2)cc1	81
COc1ccc(/C=C/c2nnc(NC(=O)C(C)(C)C)s2)cc1	-96*
O=C(NCCc1c[nH]c2ccccc12)c1cnccn1	-80*
O=C(Nc1ccc(F)cc1)C1COc2ccccc2O1 (configuration not stated)	-72*
Cc1sc2c(c1C)CN(Cc1ccncc1)CN2C(=O)c1ccco1	-93*
Cc1ccc(/C=C2\OC(=O)c3ccccc32)cc1	-83*
NC(=O)c1ccccc1N/C=C/C(=O)c1ccc(F)cc1	-65*
C/C(=N\NC(=O)c1ccco1)c1ccc(NC(=O)c2ccccc2)cc1	-126*
Cc1ccsc1/C=N/Nc1nc(=O)[nH]nc1C	-85*
O=C(O)CCC(=O)Nc1cccc2cccnc12	-114*
CCCOc1ccc(-c2nnc(N)s2)cc1	-136*
N/C(=N\OC(=O)c1ccc2c(c1)OCO2)c1ccc([N+](=O)[O-])cc1	-128*
CN(Cc1cccs1)C(=O)Cc1csc(-c2ccccc2)n1	-116*
O=C(Nc1ccc2c(c1)OCO2)c1n[nH]c(=O)c2ccccc12	-140*
SMILES	aSyn 5UTR act
Cc1c(NC(=O)c2cc(C3CC3)on2)c(=O)n(-c2ccccc2)n1C	-62*
COc1ccc(C(=O)NC2=NCCS2)cc1	-91*
O=C(Nc1ccccc1)Nc1csc2ccccc12	-165*
Cc1ccc(N=Cc2sc(O)c3ccccc23)cc1	-237*
CC(=O)Nc1ccc(-c2csc(NCCc3ccccc3)n2)cc1	-141*
Cc1cccc(Cc2nnc(CCC(=O)N(CC3CC3)CC3CCCO3)o2)c1 (configuration not stated)	-112*
Cc1ccc(OCc2nnc(N)s2)cc1C	-62*
O=C(c1ccc2c(c1)OCO2)N1CCc2ccccc2C1	-113*
COc1cccc2cc(-c3nc4ccccc4o3)c(=O)oc12	-169*
CC(C)(C)c1ccc(C(=O)Nc2ccccc2Cl)cc1	-88*
O=C(Nc1nc2ccc([N+](=O)[O-])cc2s1)c1ccco1	-74*
O=C(Nc1ccc(NC(=O)c2cccs2)c(Cl)c1)c1cccs1	-118*
CC(C)(C)C(=O)Nc1nc2c(s1)CN(Cc1ccccc1)CC2	-92*
CC(C)N1CCc2c(sc(NC(=S)NC(=O)c3ccccc3)c2C#N)C1	-143*
O=C1/C(=C\c2ccco2)NC(=S)N1c1ccccc1	-84*
COc1ccc2nc(NC(=O)Nc3cccc4ccccc34)sc2c1	-103*
Cc1cc2cc(CNC(=O)Nc3ccccc3)ccc2[nH]1	-98*
O=C(Nc1ccc2c(c1)CCC2)c1cccs1	-145*
COc1ccc(-c2cc(C(=O)Nc3cc(Cl)ccc3O)no2)cc1	-156*
O=C(N/N=C/c1cc(Br)ccc1O)C(=O)Nc1ccccc1OC(F)(F)C(F)F	82
O=C(COc1ccc(/C=N/NC(=O)c2ccccc2O)cc1)Nc1ccccc1	-126*
C=CCn1c(-c2ccccc2)c[nH]c1=S	-120*
Cc1cc(C)n2c(Br)c(CSc3nc4ccccc4o3)nc2n1	-87*
O=C(Nc1ccc2c(c1)OCO2)N1CCN(c2ccccc2)CC1	-195*
COc1ccccc1/C=C/C=C(\C#N)C(=O)NC(C)c1ccccc1 (configuration not stated)	-74*
SMILES	aSyn 5UTR act
C/C(=C\C(=O)c1ccc(Cl)cc1)Nc1ccc(Br)cc1	-131*
Cc1[nH]nc(Nc2ccc(C(C)C)cc2)c1[N+](=O)[O-]	-151*
COc1ccccc1CCNC(=O)c1ccoc1C	-72*
Cc1ccc(-c2csc(Cc3nc(-c4ccc5c(c4)CCC(=O)N5)cs3)n2)cc1	-124*
CCOC(=O)c1oc2ccc(CNCCO)c(Cl)c2c1C	-63*
Cc1nc(Nc2nc3ccccc3o2)nc2c1CCC2	71
CC(C)(C)Cc1nnc(NC(=O)c2ccc3c(c2)OCO3)s1	-112*
Cc1ccc(C(=O)N(C)c2nnc(-c3ccncc3)s2)cc1	-107*
S=c1[nH]c(-c2ccc(Cl)cc2)cs1	-76*
COc1ccc(NC(=O)COC(=O)c2c(F)cccc2Cl)cc1OC	-110*
c1ccc(N2CCN(c3ncccn3)CC2)cc1	-68*
O=C1c2sc3nc4ccccc4n3c2C(=O)N1c1ccccc1Cl	-72*
CCN(CC)CCCC(C)NC(=O)c1c(NC(=O)c2ccccc2)sc2c1CCCC2 (configuration not stated)	-79*
